Screening results deposited in PubChem by several laboratories.
Shown are actives, neighbours in structure and some others; about 32% of the full set was active somewhere.
CYP2C9 activ = increases human cytochrome P450 2C9 activity; P11712; recombinant CYP2C9, luciferin-H conversion, luminescence; stronger effect = higher value; factor 1 = untreated enzyme, 0 = blocked; activation factor at 5 µM; actives 1.4% (n = 96,000); AID 1024;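 active = activation factor of 2 or more for CYP2C9 at a 5 µM dose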
CYP2C9 inh = inhibitors of human CYP2C9; actives 20% (n = 96,000); AID 777; CYP2C9 Supersomes, luciferin-H conversion, luminescence; P11712; inhibition, % at 5 µM;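 active = blocking of liver enzyme CYP2C9 beyond about 50% at 5 µM, limit read from the data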
CYP2C19 activ = cytochrome P450 2C19 (human) activation; AID 1025; recombinant CYP2C19, luciferin-H EGE luminescence; stronger effect = higher value; 0 = fully inhibited enzyme, 1 = untreated enzyme; P33261; 96,000 tested, under 10 active; activation factor at 5 µM;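 active = activation factor of at least 2 at 5 µM in the primary screen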
Target sequence (P33261 whole entry, looked up): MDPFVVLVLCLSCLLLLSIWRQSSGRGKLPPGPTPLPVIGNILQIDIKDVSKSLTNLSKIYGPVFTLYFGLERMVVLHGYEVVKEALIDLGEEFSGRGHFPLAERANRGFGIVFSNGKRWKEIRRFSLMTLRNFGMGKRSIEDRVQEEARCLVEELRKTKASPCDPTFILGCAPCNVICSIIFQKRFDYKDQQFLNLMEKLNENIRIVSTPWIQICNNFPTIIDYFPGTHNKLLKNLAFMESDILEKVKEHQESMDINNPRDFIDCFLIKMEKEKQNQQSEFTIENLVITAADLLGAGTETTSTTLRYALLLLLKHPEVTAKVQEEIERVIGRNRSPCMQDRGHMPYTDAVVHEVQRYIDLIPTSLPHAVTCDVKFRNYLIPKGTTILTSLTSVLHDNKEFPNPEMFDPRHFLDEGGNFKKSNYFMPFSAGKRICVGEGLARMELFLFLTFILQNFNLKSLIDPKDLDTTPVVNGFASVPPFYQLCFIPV
CYP2C19 inh = blocks human cytochrome P450 2C19; P33261; inhibition, % at 5 µM; actives 21% (n = 96,000); CYP2C19 Supersomes, luciferin-H EGE luminescence, 30 min;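 active = CYP2C19 inhibition above a set limit at 5 µM in the primary screen, cut at about 50% in these data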
PostGolgi yeast = growth inhibition of a yeast mutant, post-Golgi transport screen | post-Golgi transport phenotypic cell assay | inhibition, % at 10 µM | actives 0.9% (n = 98,000);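 note: yeast cells grown in 1536-well plates; yeast grown about 18 h at 30C before absorbance read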
PostGolgi ctrl = growth of the yeast control strain, post-Golgi counter-screen; efflux-deficient yeast background strain, growth absorbance A615, 16 h; inhibition, % at 10 µM; actives 5% (n = 98,000); AID 738
Large screens that a line does not name were inactive. Cut-off read from the data, not from the text of the source, unless noted: active = inhibition above about 30%; inactive = the rest.

CC(C)C1N=C(c2ccc3c(c2)OCO3)CC(c2ccccc2O)N1 (stereo unspecified)	CYP2C9 inh 61, CYP2C19 inh 54
Cc1ccc2oc3c(c(=O)c2c1)C(c1cccc(Cl)c1)N(CCCN1CCOCC1)C3=O (stereo unspecified)	none (no result: PostGolgi yeast, PostGolgi ctrl)
CCOc1ccc(C2=Cc3cc(OC)c(OC)cc3C(=C(Cl)Cl)O2)cc1	none
O=C(Cn1ncc2c1-c1ccccc1OC2)Nc1ccc(Cl)cn1	none
Clc1ccc(-n2nnnc2SCc2c(-c3ccccc3)nc3sccn23)cc1	CYP2C9 inh 89, PostGolgi ctrl 35
CCOC(=O)c1ccccc1NC(=O)CSc1ncc(C(=O)OCC)c(N)n1	CYP2C9 inh 88
CSc1nsc(NC(=O)Cc2ccccc2)n1	CYP2C19 inh 65.4
CCOC(=O)C1CCCN(S(=O)(=O)c2ccc(OC)c3ccccc23)C1 (stereo unspecified)	CYP2C19 inh 98.3
CCOc1ccc(NC(=O)c2ccccc2OCC(=O)c2ccc(C)cc2)cc1	none
Cc1ccccc1C(=O)N1CCN(c2ccc(NC(=O)c3ccco3)cc2Cl)CC1	none
FC(F)C(F)(F)C1=CC(c2cccs2)=NCCN1	none
COc1c2c(nc3occc13)C(CCC(C)(C)O)(OC)C(O)CC2 (stereo unspecified)	CYP2C9 inh 54, CYP2C19 inh 56, PostGolgi ctrl 30
O=C(CN1CCN(c2ccccc2F)CC1)c1ccc2cc[nH]c2c1	none
O=C(Cn1nc(Cc2cccnc2)c2ccccc2c1=O)N1CCN(C(=O)c2ccco2)CC1	none
O=C(COC(=O)c1cc(S(=O)(=O)NCc2ccccc2)ccc1O)NCc1ccccc1	none
COc1cccc(CN2CCN(C(=O)CC(C)C)CC2)c1	none
COc1cccc(CNC(=O)C2CCN(S(=O)(=O)c3ccc4c(c3)CCC(=O)N4)CC2)c1	none
O=C(CCCN1C(=O)c2ccccc2C1=O)Nc1nncs1	none
CCOC(=O)N1CCN(C(=O)CS(=O)(=O)c2cn(Cc3cccc(F)c3)c3ccccc23)CC1	none
CCOC(=O)C1CCN(C(=S)Nc2cc(OC)c(OC)cc2C(=O)OC)CC1	CYP2C19 inh 100
CCc1ccc(C2=Nn3c(nnc3-c3cccs3)SC2)cc1	none
CCn1c(=O)n(CC(=O)N2CC(C)CC(C)C2)c(=O)c2ccccc21 (stereo unspecified)	none
COC(=O)c1c(-c2cccs2)csc1NC(=O)c1cccnc1	CYP2C9 inh 100, CYP2C19 inh 100
Cc1ccc(N(C(C)C(=O)Nc2ccc(S(=O)(=O)N3CCOCC3)cc2)S(C)(=O)=O)cc1C (stereo unspecified)	CYP2C9 inh 89.2
CCOCCCn1c(=S)[nH]c2ncccc2c1=O	PostGolgi ctrl 33
FC(F)(F)c1cccc(N2CCN(Cc3ccoc3)CC2)c1	CYP2C9 inh 54, CYP2C19 inh 67
O=C(CC1NC(=O)NC1=O)Nc1ccccc1 (stereo unspecified)	CYP2C9 inh 68
COc1ccccc1C(=O)N1C(CC(=O)Nc2cc(Cl)ccc2C)C(=O)NC2CCCCC21 (stereo unspecified)	none
O=c1c2ccccc2nnn1Cc1nnc(-c2ccccc2Br)o1	CYP2C19 inh 82
Cn1c(Cn2cnc3ccccc32)nnc1SCc1ccccc1	none
CCOc1ccc(N(CC)S(=O)(=O)c2ccc3c(c2)oc(=O)n3C)cc1	none (no result: CYP2C9 activ, CYP2C9 inh, CYP2C19 activ, CYP2C19 inh)
O=C(NC1CCCC1)C(c1ccco1)N(Cc1ccccc1)C(=O)c1csnn1 (stereo unspecified)	CYP2C19 inh 71
CCn1nc(C(=O)Nc2ccccc2C)c(Cl)c1Cl	CYP2C9 inh 55
C1=C(c2ccccc2)CCN(c2ncnc3nc[nH]c23)C1	CYP2C19 inh 53.6
CNC(=O)c1csc(-c2ccc(C)cc2)n1	none
O=C(C1CC1)N1CCc2cc(S(=O)(=O)NCCC3=CCCCC3)ccc21	PostGolgi ctrl 35.6
CCCCC(CCC(=O)Nc1ccccc1C(=O)OCC)C(=O)O (stereo unspecified)	CYP2C9 inh 59
Cn1c(SCC(=O)c2ccccc2F)nnc1C1CC1	none
CCOc1ccccc1N/C=C/C(=O)C(C)(C)C	PostGolgi ctrl 33
CC(C(=O)NCc1ccc2c(c1)OCO2)N1c2cccc3cccc(c23)S1(=O)=O (stereo unspecified)	CYP2C9 activ 2.7, CYP2C19 inh 82.2
CCOC(=O)N1CCC(NC(=O)c2cc3ccccn3n2)CC1	none
O=C(C1CC2CCC1C2)N1CCN(Cc2ccc3c(c2)OCO3)CC1 (stereo unspecified)	CYP2C19 inh 58
O=C(CSc1nc2ccccc2[nH]1)N1CCN(c2ccccc2)CC1	none
O=C(Nc1ccccc1)N(O)c1ccc(Cl)cc1	CYP2C9 inh 61, CYP2C19 inh 80
CCOc1ccc(OCC)c(NC(=O)CSc2nc3c(c(=O)n(C)c(=O)n3C)n2C(C)C)c1	none
Cc1cc(S(=O)(=O)N2CCCCCC2)c(Cl)cc1Cl	CYP2C19 inh 73
CCCn1c2ccccc2c2nnc(SCC(=O)Nc3ncccn3)nc21	CYP2C9 inh 60, CYP2C19 inh 52
C/C(=N/NC(=O)c1ccccn1)c1ccco1	CYP2C19 inh 57
CCc1ccc(N2C(=O)/C(=C/c3cccs3)N(CC(=O)OC)C2=S)cc1	none
COC(=O)c1cc(CSc2nnc(NC3CCCCC3)s2)oc1C	none
O=C(c1cc(-c2ccncc2)nc2ccccc12)N1CCN(S(=O)(=O)/C=C/c2ccccc2)CC1	CYP2C9 inh 80, CYP2C19 inh 58
CC(C)c1ccc(S(=O)(=O)N2CCN(CCC(=O)Nc3ccc(N(C)C)cc3)CC2)cc1	none
CC(c1cccs1)N(Cc1ccco1)C(=O)Nc1ccc(Cl)c(Cl)c1 (stereo unspecified)	CYP2C9 inh 97, CYP2C19 inh 78
COc1cc(C2C(C#N)=C(N)OC3=C2C(=O)CC(C)(C)C3)ccc1OC(=O)N1CCOCC1 (stereo unspecified)	CYP2C9 inh 54, PostGolgi ctrl 33
CO/N=C(\c1nonc1N)N1CCN(c2ccc(Cl)cc2[N+](=O)[O-])CC1	CYP2C9 inh 76.0, CYP2C19 inh 77.2, PostGolgi ctrl 57.7
COCCNC(=O)C(c1cccs1)N(C(=O)Cn1nnc2ccccc21)c1ccc2c(c1)OCO2 (stereo unspecified)	none
OC(CN1CCOCC1)C12CC3CC(CC(C3)C1)C2 (stereo unspecified)	none
Cc1ccc(C(=O)NNC(=O)CSc2nnc(-c3ccncc3)n2C)cc1	none
CCOc1nc(CC)nc(NC(=O)NS(=O)(=O)c2ccccc2Cl)n1	none
CCS(=O)(=O)CCSc1nc2c(cc1C#N)CCCC2	none
CCOC(=O)Cn1nnnc1C(C(C)C)N(Cc1cc2c(C)cc(C)cc2[nH]c1=O)C1CCCC1 (stereo unspecified)	none (no result: CYP2C9 activ, CYP2C9 inh, CYP2C19 activ, CYP2C19 inh)
O=C(c1cccc(S(=O)(=O)N2CCOCC2)c1)N1CCCC1	none
COc1ccc(-c2nc(Cn3c(SCc4ccc(F)cc4)nc4ccncc43)c(C)o2)cc1OC	CYP2C9 inh 89.8, CYP2C19 inh 88.6
O=C1CCCc2sccc2N1	none
Cc1cccc(-c2noc(Cc3ccc(Cl)cc3)n2)c1	CYP2C9 inh 56.0, CYP2C19 inh 79.9
CSCCC(NC(N)=O)C(=O)NCC1CCCCC1 (stereo unspecified)	none
Cc1cc(-c2[nH]nc3c2C(c2cccc(O)c2)C(C#N)=C(N)O3)c(C)s1 (stereo unspecified)	CYP2C9 inh 51.0, CYP2C19 inh 87.7
CCOc1ccc(S(=O)(=O)Nc2nc3ccc(OC)cc3s2)cc1	CYP2C9 inh 99, CYP2C19 inh 82
